High-throughput results from PubChem BioAssay.
Keap1-Nrf2 PPI – disrupts human Keap1 binding to Nrf2 peptide. Keap1 Kelch-Nrf2 peptide fluorescence polarization, 1536-well. AID 504523. hit rate 0.15% among 340,000. inhibition, % at 9.4 µM; in the data active = inhibition above about 12%;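 note: human Keap1 Kelch domain with fluorescein labeled Nrf2 9mer peptide probe; higher means more block of Keap1 binding to Nrf2 peptide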
Target sequence (Q14145 whole entry, looked up, the tested form may be a part): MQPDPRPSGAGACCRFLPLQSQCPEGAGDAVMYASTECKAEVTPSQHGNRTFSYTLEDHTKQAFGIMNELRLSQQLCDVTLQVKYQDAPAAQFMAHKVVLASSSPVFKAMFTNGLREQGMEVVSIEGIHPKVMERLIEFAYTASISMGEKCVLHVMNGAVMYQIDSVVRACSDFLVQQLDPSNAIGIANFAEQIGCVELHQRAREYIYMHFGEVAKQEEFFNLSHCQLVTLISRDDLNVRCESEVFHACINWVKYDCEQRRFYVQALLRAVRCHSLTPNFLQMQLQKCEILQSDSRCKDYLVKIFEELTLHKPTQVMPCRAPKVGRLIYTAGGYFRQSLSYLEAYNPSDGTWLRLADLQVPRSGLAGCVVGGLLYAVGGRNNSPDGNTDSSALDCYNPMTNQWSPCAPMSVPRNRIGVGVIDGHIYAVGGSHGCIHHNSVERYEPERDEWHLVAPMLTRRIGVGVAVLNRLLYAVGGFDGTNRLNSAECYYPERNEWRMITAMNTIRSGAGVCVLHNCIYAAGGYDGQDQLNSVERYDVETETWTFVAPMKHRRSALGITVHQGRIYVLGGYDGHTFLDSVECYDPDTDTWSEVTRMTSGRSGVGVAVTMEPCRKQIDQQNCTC
LANA-H2A inh – blocks KSHV LANA binding to histone H2A/H2B. inhibition, % (no concentration beside the values). cell-free LANA-H2A/H2B peptide, fluorescence polarization. hit rate 0.6% among 320,000. Q9QR71; in the data active = inhibition mostly above about 10%, no sharp cut-off; inactive = mostly below about 6.7%
eLon inh – inhibits E. coli Lon protease | purified E. coli Lon protease, fluorescence polarization | P0A9M0 | inhibition, % at 7.94 µM | hit rate 0.42% among 360,000 | AID 602123; in the data active = inhibition above about 13%, passing the limit was not always enough
Cardiac RTF inh – cardiac RTF calcium desensitization. inhibition, % at 7.15 µM. P19429+P45379. AID 493244. IANBD-labeled cardiac RTF, Ca2+ fluorescence. hit rate 0.12% among 340,000;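 active = inhibition above the mean inhibition of all tested compounds plus 3 SD, cut at about 17% in these data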;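 note: assay run at fixed EC70 calcium of 1.6 mM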
LANA DNA inh – inhibitors of KSHV LANA C-terminal domain DNA binding; MBP-C-LANA/FAM-LBS DNA binding, fluorescence polarization; hit rate 0.078% among 340,000; AID 504423; inhibition, % at 9 µM;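 active = highest replicate inhibition at or above 60% at 9 µM, even if other replicates fall short; inactive = all replicates below 60% inhibition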
cardiac RTF act – cardiac RTF calcium sensitization; hit rate 0.24% among 340,000; IANBD-labeled TnC RTF fluorescence at EC20 calcium; 0% EC20 calcium, 100% full calcium; P19429+P45379; activation, % at 7.2 µM;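 active = activation above the mean over all tested compounds plus 3 SD, cut at about 30% in these data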;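 note: rise in fluorescence read as greater calcium sensitivity of cardiac thin filaments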
Of the large screens only hits and unclear results are named; the others gave an inactive call. Rows were chosen to be rich in hits. Some 1.3% of all compounds tested hit in one or more screens of this group.

Cc1ccc(OCC(=O)N(C)CC(=O)Nc2ccc(Cl)c(C(F)(F)F)c2)c([N+](=O)[O-])n1	LANA-H2A inh 104.8
CCN(CC)c1ccc2cc(-c3nnc(-c4ccncc4)o3)c(=O)oc2c1	cardiac RTF act 163 (no result: LANA-H2A inh)
Cc1csc(SCC(=O)NC(C)c2ccc(F)cc2)n1 (stereo unspecified)	none
CCOc1ccccc1NC(=O)NCCN1CCCCC1	LANA-H2A inh 15
CC1(C)CC(=O)C(C=Nc2ccc(O)c(N=CC3=C(O)CC(C)(C)CC3=O)c2)=C(O)C1	none
C=CCn1c(SCc2ccc(C(=O)NCCO)cc2)nc2sc(C)c(C)c2c1=O	LANA-H2A inh 22.7
CC(C)(C)c1ccc(-c2n[nH]c(=S)n2/N=C/c2ccncc2)cc1	none
CN1CCc2c(sc(/N=C/c3cccs3)c2C(N)=O)C1	cardiac RTF act 30.8
COc1ccc(OC)c(NC(=O)CC2(CC(=O)O)CCCC2)c1	LANA-H2A inh 19.5
CCOC(=O)C1CCN(C(=O)Cn2cnc3sc(C)c(S(=O)(=O)N4CCCCC4)c3c2=O)CC1	LANA-H2A inh 16
CC(C)CC(N)c1csc(NC(=O)Nc2ccccc2C(C)C)n1 (stereo unspecified)	none (no result: Keap1-Nrf2 PPI, LANA-H2A inh, Cardiac RTF inh, LANA DNA inh, cardiac RTF act)
Cc1cccc(N2C(=O)CN(Cc3sccc3C)C2=S)c1	none
NNC(=O)c1cc(O)c(O)c(O)c1	LANA DNA inh 80.9
CC(C)c1ccc(Nc2nc(N3CCOCC3)nc(N3CCOCC3)n2)cc1	none (no result: Keap1-Nrf2 PPI, LANA-H2A inh, Cardiac RTF inh, LANA DNA inh, cardiac RTF act)
C=CCN(c1ccccc1)S(=O)(=O)c1cccc(C(=O)NNC(=O)c2ccncc2)c1	none (no result: LANA-H2A inh)
CC[C@]12c3[nH]c4ccccc4c3CCN1C(=O)C(CC(=O)NCC13CC4CC(CC(C4)C1)C3)C[C@@H]2C(=O)N1CCN(C(=O)C2CC2)CC1 (stereo partly specified)	LANA-H2A inh active
C[C@H]1O[C@H]1P(=O)(O)O	LANA-H2A inh 33.4
Cc1cccc(N2C(=O)CN(Cc3cccs3)C2=S)c1	LANA-H2A inh active
O=C(CN1C(=O)/C(=C/c2ccco2)SC1=S)Nc1ccc(O)c(C(=O)O)c1	LANA DNA inh 101.2
COc1ccc(C)cc1S(=O)(=O)NCC(c1ccco1)N1CCc2ccccc2C1 (stereo unspecified)	none
O=C1c2cccc3c(N4CCCCC4)ccc(c23)C(=O)N1c1ccc(O)cc1	Keap1-Nrf2 PPI inconclusive, cardiac RTF act 115.5
CCCCN(C(=O)c1cc(S(=O)(=O)N2CCCCC2)ccc1Cl)c1c(N)n(CCC)c(=O)[nH]c1=O	none (no result: LANA-H2A inh)
CCOC(=O)C1(CCCc2ccccc2)CCN(CCCn2cccn2)CC1	none
CCN(CC(=O)Nc1ccccc1C(F)(F)F)C(=O)c1ccccc1SCC(=O)N1CCCC1	LANA-H2A inh 35.0
Nc1ncc(Br)cc1S(=O)(=O)Nc1ccccc1F	none
Cc1[nH]c(=O)c(C#N)c(C)c1[N+](=O)[O-]	LANA-H2A inh 12.7
Cn1cc(/C=C2\SC(=S)N(NC(=O)c3cccc(Cl)c3)C2=O)c2ccccc21	cardiac RTF act 45 (no result: LANA-H2A inh)
O=C(COC(=O)c1cc[n+]([O-])cc1)NCc1ccccc1Cl	none
O=C(Nc1cccc(F)c1)c1ccc(Cn2cc([N+](=O)[O-])cn2)o1	none
C=CCn1c(SCC(=O)c2c(N)n(C)c(=O)n(C)c2=O)nc2sc(C)c(C)c2c1=O	LANA-H2A inh 110.9
Cc1cc(C)cc(NS(=O)(=O)c2ccc3c(c2)C(C)(C)C(=O)N3C)c1	LANA-H2A inh 11
CCN(CC)c1ccc2cc(C(N)=O)c(=N)oc2c1	none (no result: Cardiac RTF inh, cardiac RTF act)
CCSC1=N/C(=C\C=C2/Oc3ccccc3N2CC)C(=O)S1	cardiac RTF act 39
CC1(C)C(c2cccs2)=[N+]([O-])C2(CCCCC/C2=N\O)N1O (stereo unspecified)	LANA-H2A inh 13
O=C(NCCc1ccccn1)C(F)(F)C(F)(F)C(F)(F)C(F)(F)C(F)(F)C(F)(F)C(F)(F)C(F)F	none
O=C(O)c1ccc(N2C(=O)CSC2=S)cc1	none
COc1ccc(C2=CC(c3cc(OC)c(OC)c(OC)c3)NC(=S)N2)cc1 (stereo unspecified)	LANA-H2A inh 20
COc1ccc(-c2nc3ccc(Cl)cn3c2Cc2ccsc2)cc1OC	none (no result: Keap1-Nrf2 PPI, LANA-H2A inh, Cardiac RTF inh, LANA DNA inh, cardiac RTF act)
COC(=O)C1=COC(C)C2CN3CCc4c([nH]c5cc(OC)c(OC)cc45)C3CC12 (stereo unspecified)	cardiac RTF act 30
CCOC(=O)CNC(=O)c1c(C)nn(C)c1Cl	none
Cc1noc(NS(=O)(=O)c2ccc(NC(=O)COc3ccccc3)cc2)c1C	none
O=C(O)CCCNc1cc(N2CCC3(CC2)OCCO3)c2noc3c2c1C(=O)c1ccccc1-3	LANA-H2A inh 37.6 (no result: Keap1-Nrf2 PPI, eLon inh, Cardiac RTF inh, LANA DNA inh, cardiac RTF act)
CCOC(=O)C1CCN(C(=O)Cn2cnc3sc(C)c(S(=O)(=O)N4CCC(C)CC4)c3c2=O)CC1	none
COc1ccc2c(CC(=O)O)cc(=O)oc2c1	none
Cc1ccc(C(=O)NCCNS(=O)(=O)c2ccccc2)cn1	none
CCOC(=O)Cc1csc(NC(=O)CCCC(=O)O)n1	none (no result: Keap1-Nrf2 PPI, Cardiac RTF inh, LANA DNA inh, cardiac RTF act)
COc1cc(OC)c(OC)cc1/C=C1\Oc2cc(OCC(=O)N3Cc4ccccc4C[C@H]3C(=O)O)ccc2C1=O	cardiac RTF act 32.1
Cc1ccc(N=C2NC(=O)CS2)cc1	none
CCCc1nc2c(C)cc(Br)cn2c1Cc1ccsc1	none (no result: Keap1-Nrf2 PPI, LANA-H2A inh, Cardiac RTF inh, LANA DNA inh, cardiac RTF act)
CCc1nc2ccc(C(=O)NCCCn3ccnc3)cn2c1N(C)Cc1cccs1	none (no result: Keap1-Nrf2 PPI, LANA-H2A inh, Cardiac RTF inh, LANA DNA inh, cardiac RTF act)
COC(CNC(=O)C(=O)NCC1OCCN1C(=O)c1ccc(Cl)cc1)OC (stereo unspecified)	LANA-H2A inh 11
CCOc1ccc(NC(=S)NCCCN2CCN(C3CCCCC3)CC2)cc1	LANA-H2A inh active
CCc1cc(=O)oc2cc(OC(=O)CN3C(=O)NC4(CCCC4)C3=O)ccc12	none
CC(C)Cn1c(CCCNC(=O)c2ccc(F)cc2)nc2ccccc21	LANA-H2A inh 11.0
COc1ccc(-n2[nH]c3c(cnc4ccccc43)c2=O)cc1	none (no result: Keap1-Nrf2 PPI, LANA-H2A inh, Cardiac RTF inh, LANA DNA inh, cardiac RTF act)
COCCN(CC(=O)Nc1cccc(C)c1C)C(=O)CN1C(=O)NC2(CCCCC2)C1=O	none
Cc1ccc(C)n1/N=C1/NC(=O)CS1	LANA DNA inh 87.4
C[C@]12c3[nH]c4ccccc4c3CCN1C(=O)C(CC(=O)NCc1cccc(C(F)(F)F)c1)C[C@@H]2C(=O)N1CCOCC1 (stereo partly specified)	LANA-H2A inh active
COc1ccccc1N/C(N)=N/c1nc(C(F)(F)F)cc(=O)[nH]1	none
O=C(CSc1nnc(CNC(=O)c2cccs2)o1)NCCc1ccccc1	LANA-H2A inh 35.6
